The list is not random: actives were taken first. Their share in the collection is about 1.2%.
RXFP1 ag: activates the human relaxin receptor RXFP1. Q9HBX9. HEK293T-RXFP1 cAMP TR-FRET, 30 min; response scale: percent of porcine relaxin response, buffer zero. Potency, µM (series often up to 57.5 µM), for inactives: at the highest dose activation, most hits filed as activators. actives 0.3% (n = 370,000); active = well fitted activation curve with a large enough effect; inconclusive = small, poorly fitted or top-dose-only effect; also: potency is read from the fitted curve at half-maximal effect; % is scaled to controls: 0 for no effect and ±100 for the full control effect; nearly all actives have a fitted effect of over 60% in size
Target sequence (Q9HBX9 whole entry, looked up): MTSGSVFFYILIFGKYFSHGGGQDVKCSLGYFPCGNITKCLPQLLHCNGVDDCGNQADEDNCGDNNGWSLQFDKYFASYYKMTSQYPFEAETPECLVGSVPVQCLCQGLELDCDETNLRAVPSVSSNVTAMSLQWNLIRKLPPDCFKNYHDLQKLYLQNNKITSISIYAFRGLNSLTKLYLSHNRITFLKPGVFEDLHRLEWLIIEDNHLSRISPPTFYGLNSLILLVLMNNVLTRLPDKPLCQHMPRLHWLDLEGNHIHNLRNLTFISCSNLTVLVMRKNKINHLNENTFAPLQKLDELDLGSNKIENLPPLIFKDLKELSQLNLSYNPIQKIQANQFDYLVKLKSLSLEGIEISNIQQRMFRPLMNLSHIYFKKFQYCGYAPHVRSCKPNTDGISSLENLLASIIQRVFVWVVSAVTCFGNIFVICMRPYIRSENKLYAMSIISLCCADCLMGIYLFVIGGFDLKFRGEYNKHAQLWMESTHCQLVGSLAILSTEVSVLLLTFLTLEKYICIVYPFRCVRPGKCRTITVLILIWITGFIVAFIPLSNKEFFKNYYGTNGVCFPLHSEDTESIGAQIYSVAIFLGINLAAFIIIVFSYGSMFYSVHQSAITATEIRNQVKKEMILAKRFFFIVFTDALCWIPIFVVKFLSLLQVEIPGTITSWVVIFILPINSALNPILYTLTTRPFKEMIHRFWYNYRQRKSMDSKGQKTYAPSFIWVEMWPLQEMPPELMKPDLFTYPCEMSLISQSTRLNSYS
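HEK293 cells stably expressing RXFP1, treated 30 min at 37C with compounds plus PDE4 inhibitor Ro 20174; cAMP measured by HTRF TR-FRET. Normalized to buffer and 29 nM porcine relaxin; EC50 by Hill fit.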
gsp antagonist: antagonists of gsp mutant (McCune-Albright syndrome). Potency, µM (titrated, usually from 76.9 µM), for inactives: top-dose activity change, negative = inhibition, actives largely listed as inhibitors. actives 0.4% (n = 340,000). gsp-mutant cells, cAMP HTRF, 30 min. AID 624288; calls by dose curve; cell line not stated here;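 also: intracellular cAMP measured with PDE inhibitor Ro 20-1724 present during compound exposure; potency is read from the fitted curve at half-maximal effect; % is scaled to controls: 0 for no effect and ±100 for the full control effect; nearly all actives have a fitted effect of over 65% in size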
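G418-selected cells were plated in DMEM/10% FBS for 16-24 h at 37C, then treated with compounds plus the PDE inhibitor […] (300 uM solution added) for 30 min at 37C. Intracellular cAMP was measured by HTRF after 30 min lysis at room temperature.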
Akt phos inh: blocks phosphorylation of Akt; Neuro2A IGF-stimulated pAkt S473 HTRF, 20 min; active compounds read low; activity change, % for hits at 50 µM; actives 0.32% (n = 360,000); AID 651550; in the data active = activity change below about -80%; inconclusive = mostly about -51% to -80%; also: % is scaled to controls: 0 for no effect and ±100 for the full control effect
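Neuro2A cells in DMEM with 0.5% FBS, overnight at 37 deg C, given compound at single 50 µM final, then IGF (6 nM final) for 20 min at 37 deg C. Lysed; phospho-Akt Ser473 by HTRF after 24 h, 665/615 ratio.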
RXFP1 antag: antagonists of human relaxin receptor RXFP1. Q9HBX9. HEK293-RXFP1, relaxin-stimulated cAMP HTRF, 30 min; active compounds read low. activity change, negative = inhibition, % at 57.5 µM. actives 0.59% (n = 350,000);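 active = activity change of -60% or lower, but not beyond a set lower limit; inconclusive = change between -60% and -40%, or beyond the set limit; inactive = change above -40%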; also: % is scaled to controls: 0 for no effect and ±100 for the full control effect
gsp agonist: agonists of gsp mutant (McCune-Albright syndrome); actives 0.13% (n = 340,000); gsp mutant cells, cAMP HTRF, 30 min; Potency, µM (titrated, usually from 76.9 µM), for the others: top-dose activation (cAMP increase), usual class: activators; active = well fitted activation curve with a large enough effect; inconclusive = small, poorly fitted or top-dose-only effect, or another doubt; inactive = no such curve, though single readings can be large or run the other way; cell line not stated here;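 also: phosphodiesterase inhibitor Ro 20-1724 added with compounds to block cAMP breakdown; potency is read from the fitted curve at half-maximal effect; nearly all actives have a fitted effect of over 60% in size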
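Cells stably selected in G418 were plated at 2000/well, grown 16-24 hr, then given compounds in DMSO with the PDE inhibitor […] (300 uM solution added) for 30 min at 37C; cAMP was read by HTRF.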
Active calls of the source: *; i = inactive; ? = inconclusive; nt = no result shown; [ ] = another dose, or the depositor's remark.

SMILES	RXFP1 ag	gsp antagonist	Akt phos inh	RXFP1 antag	gsp agonist
COc1ccc(S(=O)(=O)NCCCn2ccnc2)cc1C(C)(C)C	0%	2%	i	-29	-51%
O=C(Nc1ccc(N2CCN(C(=O)c3ccccc3)CC2)cc1)c1cc2ccccc2o1	1%	35µM*	i	-22	-10%
CC(C)C(CCNC1CCN(C)CC1)c1ccc(Cl)cc1 (configuration not stated)	-1%	20%	i	?	10%
CCc1nc2ccc(C(=O)NCCc3ccc(OC)cc3OC)cc2nc1CC	-1%	nt	nt	-71*	nt
Cc1ccc(Nc2nc3nonc3[nH]c2=O)cc1C	0%	-22%	i	-13	-23%
Cn1cc(C(=O)O)c(=O)c2cc(S(=O)(=O)N3CCOCC3)ccc21	-1%	nt	nt	-11	nt
Cc1ccc2nc(N/C(=N/S(=O)(=O)c3ccc(F)cc3)c3ccccc3)sc2c1	-1%	25µM*	i	9	3%
O=C1c2cccc(NCCCNCCO)c2C(=O)c2cccc(NCCCNCCO)c21	nt	40µM*	i	?	-3%
O=C(/C=C/c1ccco1)Nc1sc2c(c1C(=O)O)CCC2	0%	40µM*	i	10	3%
CCN(CC(=O)Nc1ccccc1C(F)(F)F)C(=O)CN1C(=O)NC2(CCCC2)C1=O	1%	6%	i	-60*	-15%[15.4 µM]
O=[N+]([O-])c1ccc(N/N=C/c2sc(N3CCOCC3)nc2-c2ccccc2)c(S(=O)(=O)Nc2ccccc2Cl)c1	-1%	4µM*	i	-7	-107%
CS(=O)(=O)N1CCn2c1nc1ccccc12	-1%	nt	i	-8	7%[15.4 µM]
Cc1cccc(OC(C)C(=O)N2CCC(c3nc4ccccc4o3)CC2)c1C (configuration not stated)	0%	nt	nt	-63*	nt
CC1CCN(Cc2cnc(Cl)s2)CC1	0%	1%	i	-6	-21%
CCCn1ccc2c(OCC(=O)Nc3ccc(OC)c(OC)c3)cccc2c1=O	0%	nt	nt	nt	nt
CCC(=O)OCCNc1cc(Sc2nccn2C)c2nonc2c1[N+](=O)[O-]	6%	-20%	i	-90*	-25%
Cc1ccc2c(c1)C(=O)OC(C(=O)Nc1ccccc1C(=O)O)C2 (configuration not stated)	1%	nt	nt	-12	nt
Cc1cc(Br)cc2c1N(Cc1ccccc1OC(C)C)C(=O)C2=O	-2%	nt	nt	-32	nt
CCOC(=O)c1cnc(-n2nc(C)cc2C)nc1Nc1ccc(C)cc1	3%	4%	i	-5	-38%
CN1C(=O)/C(=C/c2ccccc2F)Sc2ccc(C(=O)N3CCCC3)cc21	-1%	28µM*	i	-25	5%
COc1ccc(C(CCNC(C)c2ccccc2)C(C)C)cc1 (configuration not stated)	-1%	9%	i	?	2%[15.4 µM]
COc1cc(S(=O)(=O)N2CCN(C)CC2)ccc1Cl	-1%	11%	i	8	-9%
Cc1ccc(NC(=O)Cc2ccc(Cl)c(Cl)c2)cc1S(=O)(=O)N(C)C	0%	?	i	0	-4%
CCCCn1c(=O)[nH]c(=O)c2c1nc(Cn1ncc(Cl)c(Cl)c1=O)n2CCC	25µM*	15%	i	10	35%[15.4 µM]
Cn1c(SCC(=O)NCc2ccc3c(c2)OCO3)nnc1-c1cccs1	0%	5%	i	0	-34%
SMILES	RXFP1 ag	gsp antagonist	Akt phos inh	RXFP1 antag	gsp agonist
O=C(COC(=O)CCc1nc2ccccc2s1)NCc1ccco1	0%	7%	i	-6	18%[15.4 µM]
Cc1ccc(C(=O)CSc2nnc(-c3ccco3)n2Cc2ccccc2)cc1	2%	?	-109%*	8	-18%
Cc1ccc(C(=O)Nc2ccc(SC(F)F)cc2)s1	0%	nt	i	-73*	1%[15.4 µM]
CN(C)CCNC(=O)/C(=C/c1ccc(-c2ccc(Cl)cc2Cl)o1)NC(=O)c1ccccc1	-1%	4%	i	-70*	23%
Cc1nc2sc3c(=O)[nH]nnc3c2c(C)c1Br	-1%	50µM*	i	-10	?
CC1CC(C)CN(CCCn2c(=S)[nH]c3ccccc3c2=O)C1 (configuration not stated)	0%	5%	i	-11	34%
CCOc1ccc(-n2cc(-c3ccccc3)c3c(=O)[nH]cnc32)cc1	0%	?	i	-97*	19%
CCN(CC)S(=O)(=O)c1ccc(C(=O)Nc2ccc(Cc3ccncc3)cc2)cc1	0%	50µM*	i	-20	35%
Cc1cc(-c2ccccc2)nc(SCc2ccc(C(=O)O)cc2)n1	0%	35µM*	i	-3	-33%
CC1CCN(S(=O)(=O)c2nnc(NC(=O)c3cccc([N+](=O)[O-])c3)s2)CC1	-1%	?	i	-7	43%
Cc1ccc(C(C)C)c(OCC(=O)NCC2(N3CCOCC3)CCCCC2)c1	4%	nt	nt	-111*	nt
Cc1cccc(-c2nc(CN3CCCC(C(=O)N4CCN(c5cc(Cl)ccc5C)CC4)C3)c(C)o2)c1 (configuration not stated)	0%	nt	nt	nt	nt
CCOC(=O)N1CCN(S(=O)(=O)c2ccc(C(=O)Nc3sc4c(c3C(=O)OC)CCN(C)C4)cc2)CC1	2%	3%	i	-5	6%
N#C/C(=C(/O)COC(=O)CSc1ccc(Cl)cc1)c1nc2ccccc2[nH]1	0%	-5%	i	-11	-1%[15.4 µM]
Cc1cc(C(=O)N2CCN(S(C)(=O)=O)CC2)sc1-c1ccccc1	30%	5%	-82%*	6	?
COc1ccc(Cl)cc1NC(=O)Cn1ccn(Cc2ccc(C)cc2)c(=O)c1=O	-2%	nt	nt	-1	nt
Cc1ccc(C(=O)N/C(=C\c2ccc(-c3cccc([N+](=O)[O-])c3)o2)C(=O)NCCCN(C)C)cc1	1%	0%	i	-34	-18%
COc1cc(C2CC(=O)N(Cc3ccc(F)cc3)c3ccccc3S2)cc(OC)c1OC (configuration not stated)	-1%	nt	nt	nt	nt
O=C(N/N=C\c1cn(-c2ccccc2)nc1-c1ccccc1)c1ccc(Br)o1	-3%	?	i	nt	6%
CCS(=O)(=O)Nc1ccc(C2=NN(C(=O)c3ccccc3)C(c3cccs3)C2)cc1 (configuration not stated)	0%	28µM*	i	-17	6%
C[C@@H](c1ncncc1F)C(O)(Cn1cncn1)c1ccc(F)cc1F (some centres not stated)	nt	nt	nt	-2	nt
CCO[C@H]1OC(C(=O)N2CCN(Cc3ccc4c(c3)OCO4)CC2)=C[C@@H](C(C)(C)C)[C@@H]1CCCO	3%	7.9µM*	i	nt	nt
COc1nc(Cl)cn(-c2ccc(C)cc2)c1=O	2%	11%	i	-2	-17%
COc1cccc(CN2C(=O)C(C)N(C(=O)c3c(F)cccc3F)c3ccccc32)c1 (configuration not stated)	3%	35µM*	i	-3	-19%
CN1C(=O)CC(N2CCC(c3nc4ccccc4s3)CC2)C1=O (configuration not stated)	-2%	14%	i	6	5%

Screening results as filed in PubChem.
